# Assay results published in PubChem BioAssay (NCATS).
# Results filed as inconclusive are left out. Where a call stands in place of a potency, no number is given. The source made the active and inactive calls. Calls come from the whole dose curve; as a rule, active = well fitted curve in the direction sought with a large enough effect; inconclusive = small, poorly fitted or top-dose-only effect, or another doubt; inactive = no such curve, though single readings can be large; an effect the other way counts as inactive or inconclusive.
# Experiments:
# [1] = molecular target: Aldehyde dehydrogenase, mitochondrial (Homo sapiens) (UniProt P05091); assay: qHTS for Inhibitors of the Aldehyde Dehydrogenase Family (ALDH2) Primary screen (AID 2061308); note: nearly all actives have a fitted effect of over 55% in size
# [2] = molecular target: Retinaldehyde dehydrogenase 3 (Homo sapiens) (UniProt P47895); assay: qHTS for Inhibitors of the Aldehyde Dehydrogenase Family (ALDH1A3) Primary screen (AID 2061315)
Compound,Potency [1],Potency [2]
CN(Cc1ccco1)c1ncnc2ccc(-c3ccc4c(ccn4C)c3)cc12,inactive,inactive
Cc1cccc(CNc2nc(-c3ccccc3C(C)C)ncc2C)c1,inactive,inactive
Nc1ccc(S(=O)(=O)N2CCCN(S(=O)(=O)c3ccc4c(c3)OCCO4)CC2)cc1,inactive,inactive
C#CCCC(=O)Nc1sc2c(c1-c1nc3ccccc3s1)CCNC2,inactive,inactive
O=C(OCC#CCSc1nnc(-c2ccc(Cl)cc2)o1)c1ccc(F)cc1,inactive,inactive
O=C(O)CNC(=O)CNC(=O)CNC(=O)CSC(=O)c1ccccc1,inactive,inactive
CCOc1cc(C)c(Cl)cc1S(=O)(=O)n1cnc2ccccc21,inactive,inactive
COc1cccc(CNc2ccc(S(=O)(=O)Nc3nc4ccccc4o3)cc2)c1O,inactive,inactive
Cc1ccc(OCCn2c(CCNC(=O)Cc3ccccc3)nc3ccccc32)cc1,inactive,inactive
c1ccc2c(Nc3nnc(-c4ccncc4)s3)cccc2c1,inactive,inactive
Cc1nc(NCc2ccccc2)c2nc(-c3ccccc3)n(CCCN3CCOCC3)c2n1,inactive,inactive
O=C1CCCC2=C1C1(CCCCC1)N=C(Nc1nc3ccccc3o1)N2,inactive,inactive
O=[S+]([O-])(Nc1cnc2ccccc2c1)c1ccc(NCc2ccc(Cl)cc2O)cc1,inactive,inactive
Cc1cccc(C)c1OCc1cccc(C2Nc3ccccc3C(=O)N2Cc2ccco2)c1 (stereo not given),inactive,inactive
Cc1cc2c(s1)c1cnn(Cc3ccc(C(=O)O)cc3)c(=O)c1n2C,inactive,inactive
Cc1ccc(S(=O)(=O)Nc2ccc(C)cc2C(=O)Nc2nc(-c3ccccc3)cs2)cc1,inactive,inactive
Nc1nc(NCc2ccc(-c3cccnc3)cc2)c2ccccc2n1,inactive,inactive
COc1cccc(C2c3c(ncn(-c4ccccc4SC)c3=N)Oc3ccc4ccccc4c32)c1 (stereo not given),inactive,inactive
CCCn1c(C)nc2c(NCCCCN(C)C)nc(C)nc21,inactive,inactive
O=C1NS(=O)(=O)c2cscc21,inactive,inactive
CCn1cnc2c(Nc3cccc(Cl)c3)nc(C#N)nc21,inactive,inactive
N[C@@H](Cc1ccccc1)C(=O)Nc1ccc(Cl)cc1C(=O)c1ccc[nH]1,inactive,inactive
CC(=O)Nc1sc2c(c1-c1ccc3nc[nH]c3c1)CCNC2,inactive,inactive

Compound,Potency [1],Potency [2]
CN(C)C(=O)C1CCN(c2nc(-c3ccc(Br)cc3)cs2)CC1,inactive,inactive
CCC(=O)NC(c1cccs1)c1ccc2cccnc2c1O (stereo not given),inactive,inactive
Cc1cc(N[S+](=O)([O-])c2ccc(NC(=O)Cc3ccc4c(c3)CCO4)cc2)no1,inactive,inactive
N#Cc1nc(NC2CCCC2)c2ncn(-c3cc(F)cc(F)c3)c2n1,inactive,inactive
Cc1cc(NS(=O)(=O)c2ccc(NC(=O)C(C)(C)c3ccc(Cl)c(Cl)c3)cc2)no1,inactive,inactive
COc1ccc(O)c(CNc2ccc(S(=O)(=O)Nc3nccs3)cc2)c1,inactive,inactive
Cc1ccnc(NC(=S)N2CC3CN(c4ncc(C(F)(F)F)cc4Cl)CC3C2)c1 (stereo not given),inactive,inactive
Cc1cccc(NC(=O)c2cnn3c(C)cc(C)nc23)c1,inactive,inactive
O=C(O)c1ccc2c(c1)C(=O)N([C@H](Cc1cccc3ccccc13)C(=O)O)C2=O,inactive,inactive
O=C(Nc1ccc(Cl)c(Cl)c1)Nc1ncc(-c2ccncc2)s1,inactive,inactive
Cc1cc(-c2nnc3n2CCCCC3)c(C)n1-c1cccc(C(F)(F)F)c1,inactive,inactive
O=S(=O)(Nc1ccccc1)c1ccc(O)c2ncccc12,inactive,inactive
C=C1C(=O)OC2CC(C)C(CCC(C)O)=CCC12 (stereo not given),inactive,inactive
COc1ccc(NC(=O)c2[nH]c(C)c(C(C)=O)c2C)cc1[S+](=O)([O-])Nc1ccccc1C#N,inactive,inactive
NC(=O)c1ccc(O)c2ncccc12,inactive,inactive
COc1cc(O)c(C(CC(=O)N2CCC(Cc3ccccc3)CC2)c2ccc(OC)c(OC)c2)c(OC)c1 (stereo not given),inactive,inactive
CCC(C)/C=C(C)/C=C/C1=CC2=CC(=O)C(C)(O)C(OC(C)=O)C2CO1 (stereo not given),inactive,inactive
Cc1cccc([S+](=O)([O-])NC2CCN(C#N)CC2)c1,inactive,inactive
O=C(Nc1ccc(S(=O)(=O)Nc2nccs2)cc1)C1CCC2(CCC2)CC1,inactive,inactive
O=C(CSc1nnc(-c2cccc(S(=O)(=O)N3CCCC3)c2)n1-c1ccccc1)Nc1ccccc1,inactive,inactive
COc1ccc(NC(=O)C(OC(=O)CNC(=O)c2ccccc2)c2ccccc2)cc1F (stereo not given),inactive,inactive
Cc1ccc(S(=O)(=O)Nc2cnccc2C(=O)NCc2ccccc2)cc1,inactive,inactive
NC(=O)c1ccnc2c(O)cccc12,inactive,inactive

Compound,Potency [1],Potency [2]
Cc1cccc(-c2nnc(C)n2CCCn2ccnc2)c1[N+](=O)[O-],inactive,inactive
COc1cccc(S(=O)(=O)Nc2cnccc2C(=O)Nc2nc(-c3ccccc3)cs2)c1,inactive,inactive
CCCCn1cnc2cc(C(=O)N3CCCCC3)ccc21,inactive,inactive
CC(=O)Nc1sc2c(c1-c1cccnc1)CCNC2,inactive,inactive
Cc1nc(N2CCOCC2)c2nc(-c3ccccc3)n(C(C)CN(C)C)c2n1 (stereo not given),inactive,inactive
O=C(CNC(=O)c1cccc(Cl)c1)OC(C(=O)Nc1cc(C(F)(F)F)ccc1Cl)c1ccccc1 (stereo not given),inactive,inactive
Clc1cccc(-c2ccc3ncnc(NCc4cccs4)c3c2)c1,inactive,inactive
C#CCOc1cc(C2=Nn3c(nnc3-c3cccc(OCC(C)=O)c3)SC2)ccc1OC,inactive,inactive
CCOc1ccc(CCNC(=O)c2csc(Br)n2)cc1OCC,inactive,inactive
Cc1ccc(NC(=O)CN2C(=O)N/C(=C\c3cccn3-c3ccc(C(=O)NC#N)cc3)C2=O)cc1,inactive,inactive
O=C(OCC#CCSc1nnc(-c2cccc3ccccc23)s1)c1cccs1,inactive,inactive
CC1(C)CC[C@]2(C(=O)O)CC[C@]3(C)C(=CCC4[C@@]5(C)C[C@@H](O)[C@H](O)[C@@](C)(CO)C5CC[C@]43C)C2C1 (stereo not given in full),inactive,inactive
COc1cccc(C2=Nn3c(nnc3-c3cc(OC)ccc3OC)SC2)c1,inactive,inactive
CNCC(=O)Nc1ccc(Cl)cc1C(=O)c1ccc[nH]1,inactive,inactive
O=C(O)c1ccc2c(c1)C(=O)N([C@H](Cc1c3ccccc3cc3ccccc13)C(=O)O)C2=O,inactive,inactive
Cc1c(P(=S)(c2ccccc2)c2ccccc2)[n+]2ccccc2n1CCCc1ccccc1,inactive,inactive
COc1ccc(CN(Cc2ccccc2)C(=O)c2ccccc2O)cc1COc1ccc(NC(C)=O)cc1,inactive,inactive
CCCCNc1nc(C)nc2c1nc(-c1ccccc1)n2CC1CCCN1CC (stereo not given),inactive,inactive
COCCNc1nc(C)nc2c1nc(-c1ccccc1)n2CCCN1CCCCC1C (stereo not given),inactive,inactive
Cc1ccc(NS(=O)(=O)c2ccc3[nH]c(=O)[nH]c3c2)cc1C,inactive,inactive
CC(C)(C)N=Cc1c(-c2ccccc2)no[n+]1[O-],inactive,inactive
Cc1ccc(OCCn2c(CCNC(=O)/C=C/c3ccccc3Br)nc3ccccc32)cc1,inactive,inactive
Cc1ccc(Nc2nc(-c3ccncc3)nc3ccccc23)cc1F,inactive,inactive

Compound,Potency [1],Potency [2]
CCOc1ccc(CCNC(=O)c2cc3sccc3n2CCN2CCN(C)CC2)cc1OCC,inactive,inactive
COC(=O)c1ccccc1C(=O)Nc1nc(-c2ccccc2)cs1,inactive,inactive
Cn1nnnc1Sc1ncnc2scc(-c3ccc(C(F)(F)F)cc3)c12,inactive,inactive
O=C(OCC#CCSc1nnc(-c2ccc3ccccc3c2)o1)c1cc2ccccc2s1,inactive,inactive
COc1cc(C2Nc3ccccc3C(=O)N2Cc2ccccc2)ccc1OCc1ccc(NC(C)=O)cc1 (stereo not given),inactive,inactive
Cc1ccc(OCCn2c(CCNC(=O)OC(C)(C)C)nc3ccccc32)cc1,inactive,inactive
Cc1ccc(OCCn2c(CCNC(=O)C3CCCCC3)nc3ccccc32)cc1,inactive,inactive
Cc1cc(-c2nnc3n2CCCCC3)c(C)n1-c1ccc(C(F)(F)F)cc1,inactive,inactive
CCN(Cc1ccccc1)c1ccc(Br)cn1,inactive,inactive
CCN(CC)CCCn1c(-c2ccccc2)nc2c(N(CCOC)CCOC)nc(C)nc21,inactive,inactive
Nc1cccc(S(=O)(=O)Nc2cnccc2C(=O)Nc2nc(-c3ccccc3)cs2)c1,inactive,inactive
Cc1ccc(=O)n(CC(=O)NCCc2ccccc2)n1,inactive,inactive
CN(C(=O)c1cccs1)c1cccnc1,inactive,inactive
NC(=O)C1CCN(c2nc(-c3cccs3)cs2)CC1,inactive,inactive
O=C(Cc1ccccc1)Nc1sc2c(c1C(=O)Nc1cccc(Cl)c1)CCCC2,inactive,inactive
O=[S+]([O-])(c1ccc(N2CCOCC2)nc1)N1CCN([S+](=O)([O-])c2c(F)cccc2F)CC1,inactive,inactive
O=C1CCCC2=C1C(c1[nH]ncc1Cl)N=C(Nc1nc3cc(Br)ccc3o1)N2 (stereo not given),inactive,inactive
O=C(Nc1ccc(Cl)c(Cl)c1)Nc1ccnc(-c2ccncc2)n1,inactive,inactive
Cc1cc(C(=O)Nc2ccc(NC(=O)Cc3ccc(Cl)c(Cl)c3)cc2)no1,inactive,inactive
CC(=O)NC(c1cc(F)c2cccnc2c1O)C(C)C (stereo not given),inactive,inactive
O=C(NCCc1nc2ccccc2n1CCO)C1CCCCC1,inactive,inactive
